We go through 20 compounds from PubChem BioAssay (NCATS).

A short description of experiment [1]: NS1 protein of Zika virus - qHTS assay to identify small molecule inhibitors in human HEK 293 cells (AID 1347053). Note: series mostly up to about 46 µM; nearly all actives have a fitted effect of over 55% in size. In short, it runs like this: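 HEK 293 cells pretreated with compound for 1 h, then infected with ZIKV MR766 (MOI 0.5) for 24 h at 37 C. NS1 detected by TR-FRET with two anti-NS1 antibodies; normalized to uninfected (0%) and infected (100%) wells.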

The nature of experiment [2]: qHTS of pediatric cancer cell lines to identify multiple opportunities for drug repurposing: Primary screen for TC32 cells (AID 1347089). Note: nearly all actives have a fitted effect of over 60% in size. Note: potency is the fitted concentration of half-maximal effect. The essentials:
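In the primary qHTS, MIPE compounds were tested at 11 concentrations (0.78 nM to 46 µM) and NPC compounds at 8 (0.59 nM to 46 µM) on TC32 cells for 48 h. CellTiter-Glo luminescence gave viability.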
In general terms: Quantitative high-throughput screening tests each substance at several concentrations.

Experiment [3] is described as follows: qHTS of pediatric cancer cell lines to identify multiple opportunities for drug repurposing: Primary screen for SJ-GBM2 cells (AID 1347091). Note: potency is the fitted concentration of half-maximal effect. In short, it runs like this: (§1)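 Viability measured as metabolically active cells via CellTiter-Glo luminescence following 48 hours of compound exposure, 11-point dilutions in confirmatory testing. 500-1,000 cells/well plated 5 hours before dosing; controls were DMSO and 2.3 µM bortezomib.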

The nature of experiment [4]: qHTS of pediatric cancer cell lines to identify multiple opportunities for drug repurposing: Primary screen for A673 cells (AID 1347092). Note: nearly all actives have a fitted effect of over 45% in size. Note: potency is the fitted concentration of half-maximal effect. In short, it runs like this: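 48 h compound exposure, A673, 500-1,000 cells/well, 37 degrees C/5% CO2. MIPE: 11-point, 0.78 nM-46 µM; NPC: 8-point, 0.59 nM-46 µM (final). Readout CellTiter-Glo luminescence after 15 min RT.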
The nature of experiment [5]: qHTS of pediatric cancer cell lines to identify multiple opportunities for drug repurposing: Primary screen for SK-N-MC cells (AID 1347093). Note: potency is the fitted concentration of half-maximal effect. The essentials: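 Metabolically active cells were quantified by ATP-dependent luminescence (CellTiter-Glo, 15 min at room temperature) following 48 h treatment. Cells had been plated at 500-1,000 per well and settled for 5 h beforehand.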

Experiment [6] can be described thus: qHTS of pediatric cancer cell lines to identify multiple opportunities for drug repurposing: Primary screen for BT-37 cells (AID 1347094). Note: potency is the fitted concentration of half-maximal effect. In short, it runs like this: (§2)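 500-1,000 cells/well; 5 h pre-incubation 37 °C/5% CO2; compound pinned; 48 h; CellTiter-Glo, 15 min RT; luminescence. MIPE 11-pt from 0.78 nM, NPC 8-pt from 0.59 nM final. Bortezomib 2.3 µM final as positive control.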

Experiment [7] in a line: qHTS of pediatric cancer cell lines to identify multiple opportunities for drug repurposing: Primary screen for NB-EBc1 cells (AID 1347095). Note: potency is the fitted concentration of half-maximal effect. In short, it runs like this: as §2
A short description of experiment [8]: qHTS of pediatric cancer cell lines to identify multiple opportunities for drug repurposing: Primary screen for U-2 OS cells (AID 1347096). Note: nearly all actives have a fitted effect of over 50% in size. The essentials:
(§3)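 Viability after 48 h compound treatment at 37C, 500-1,000 cells/well, read as ATP luminescence with CellTiter-Glo. Primary screens used 11-point (MIPE, 0.78 nM-46 µM) or 8-point (NPC, 0.59 nM-46 µM) final concentrations; follow-up screens used 11-point dilutions.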

Experiment [9] can be described thus: qHTS of pediatric cancer cell lines to identify multiple opportunities for drug repurposing: Primary screen for SK-N-SH cells (AID 1347098). Note: nearly all actives have a fitted effect of over 65% in size. Note: potency is the fitted concentration of half-maximal effect. In short, it runs like this:
(§4)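 Cells (500-1,000/well) rested 5 h, then received compounds for 48 h; metabolically active cells were measured by CellTiter-Glo luminescence. Final concentrations spanned up to 46 µM (MIPE, 11-point) or 0.59 nM-46 µM (NPC, 8-point) in primary screens, 11-point in follow-ups.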

Experiment [10] can be described thus: qHTS of pediatric cancer cell lines to identify multiple opportunities for drug repurposing: Primary screen for NB1643 cells (AID 1347099). Note: nearly all actives have a fitted effect of over 50% in size. The essentials:
as §2

Experiment [11] can be described thus: qHTS of pediatric cancer cell lines to identify multiple opportunities for drug repurposing: Primary screen for LAN-5 cells (AID 1347100). Note: potency is the fitted concentration of half-maximal effect. In short, it runs like this:
as §3

Experiment [12] in a line: qHTS of pediatric cancer cell lines to identify multiple opportunities for drug repurposing: Primary screen for BT-12 cells (AID 1347101). Note: nearly all actives have a fitted effect of over 25% in size. Note: potency is the fitted concentration of half-maximal effect. The essentials:
as §4

Experiment [13] in a line: qHTS of pediatric cancer cell lines to identify multiple opportunities for drug repurposing: Primary screen for OHS-50 cells (AID 1347103). Note: nearly all actives have a fitted effect of over 40% in size. In short, it runs like this: as §4
Experiment [14] in a line: qHTS of pediatric cancer cell lines to identify multiple opportunities for drug repurposing: Primary screen for DAOY cells (AID 1347090). Note: series mostly up to about 46 µM; nearly all actives have a fitted effect of over 55% in size. In short, it runs like this: as §1
Experiment [15] can be described thus: qHTS of pediatric cancer cell lines to identify multiple opportunities for drug repurposing: Primary screen for Saos-2 cells (AID 1347097). Note: nearly all actives have a fitted effect of over 40% in size. Note: potency is the fitted concentration of half-maximal effect. In short, it runs like this:
as §2

A short description of experiment [16]: qHTS of pediatric cancer cell lines to identify multiple opportunities for drug repurposing: Primary screen for Rh18 cells (AID 1347102). Note: nearly all actives have a fitted effect of over 65% in size. Note: potency is the fitted concentration of half-maximal effect. In short, it runs like this:
as §3

Each structure is given as a SMILES string. Inconclusive results are not listed. Activity calls are given as the source filed them. Calls come from the whole dose curve; as a rule, active = well fitted curve in the direction sought with a large enough effect; inconclusive = small, poorly fitted or top-dose-only effect, or another doubt; inactive = no such curve, though single readings can be large; an effect the other way counts as inactive or inconclusive.

Consider `O=C(O)CNC(=O)CNC(=O)CNC(=O)CSC(=O)c1ccccc1`, for which the Potency entry in experiment [1], in [2], in experiment [3], in experiment [4], in experiment [5] and in experiment [6] was “inactive” throughout. The Potency entry in experiment [7], in experiment [8], in experiment [9], in [10], in [11] and in [12] was “inactive” each time. Besides, the Potency entry in experiment [13] was “inactive”.
Regarding `OC1(c2ccc(Cl)cc2)CCNCC1`, the Potency entry in experiment [1], in [14], in experiment [3], in experiment [4], in [5] and in [6] was “inactive” throughout. For the same compound, the Potency result in [7], in [8], in experiment [15], in experiment [9], in experiment [10] and in experiment [11] was “inactive” throughout. The Potency entry in experiment [12] and in experiment [16] was “inactive” each time.
For `NC(=O)COCCN1CCN(C(c2ccccc2)c2ccc(Cl)cc2)CC1` (configuration not stated), the Potency entry in experiment [1], in [2], in [3], in [4], in experiment [5] and in experiment [6] was “inactive” each time. The Potency entry in experiment [7], in [8], in experiment [15], in [10], in experiment [11] and in [12] was “inactive” in each case. For the same compound, the Potency result in [16] and in experiment [13] was “inactive” throughout.
Take `O=C(OCC(COC(=O)c1cccnc1)(COC(=O)c1cccnc1)COC(=O)c1cccnc1)c1cccnc1`: the Potency entry in experiment [1], in experiment [2], in experiment [3], in [4], in [5] and in [6] was “inactive” in each case. For the same compound, the Potency entry in experiment [7], in [15], in [10], in [11], in experiment [12] and in [13] was “inactive” in each case.
In the case of `CCCCC(CC)COC(=O)c1ccccc1C(=O)O` (configuration not stated), the Potency result in experiment [1], in experiment [2], in experiment [3], in [4], in experiment [6] and in [7] was “inactive” each time. The Potency entry in [8], in experiment [15], in experiment [9], in [10], in experiment [11] and in experiment [12] was “inactive” each time. In addition, the Potency result in experiment [16] and in [13] was “inactive” in each case.
As to `CC(C)(C)c1cc(C=O)cc(C(C)(C)C)c1O`, the Potency entry in experiment [1], in experiment [2], in experiment [3], in experiment [4], in [5] and in experiment [6] was “inactive” throughout. Moreover, the Potency result in [7], in [9], in experiment [10], in experiment [11], in experiment [12] and in experiment [16] was “inactive” each time. Further, in experiment [13], the Potency result is “inactive”.
Consider `C[C@@H](O[C@H]1OCCN(Cc2n[nH]c(=O)[nH]2)[C@H]1c1ccc(F)cc1)c1cc(C(F)(F)F)cc(C(F)(F)F)c1`, for which the Potency result in experiment [1] and in experiment [2] was “inactive” throughout. Moreover, the Potency in experiment [3] is 21.1 µM (active); in experiment [6], 21.9 µM (active); in experiment [7] it was 18.8 µM (active); in experiment [15] it was 11.9 µM (active); in experiment [9], 34.4 µM (active); in experiment [12] it was 15.5 µM (active). Besides, the Potency in [16] was 23.7 µM (active).
With `CC[N+](CC)(CC)CCOC(=O)C(C1CCCC1)C1CCCC1`, the Potency result in [1], in experiment [2], in experiment [3], in [6], in [7] and in experiment [8] was “inactive” in each case. Besides, the Potency result in experiment [15], in experiment [9] and in experiment [10] was “inactive” each time.
Consider `CC(=O)O[C@@H]1C(=O)O[C@@H]2[C@H]1OC(=O)[C@@H]2OC(C)=O`, for which the Potency result in [1], in [2], in experiment [3], in experiment [6], in experiment [7] and in [8] was “inactive” in each case. Also, the Potency entry in experiment [15], in [9], in experiment [12] and in experiment [16] was “inactive” throughout. Moreover, the Potency in [4] was 13.3 µM (active); in [5], 3.76 µM (active).
Regarding `CCCCN(CCN(CCCC)C(=O)N1CCOCC1)C(=O)N1CCOCC1`, the Potency entry in experiment [1], in experiment [2], in experiment [3], in experiment [6], in experiment [7] and in experiment [8] was “inactive” in each case. Also, the Potency in experiment [15] is 23.7 µM (active).
In the case of `O=C(O)c1ccccc1Nc1cc(Cl)ccc1C(=O)O`, the Potency entry in experiment [1], in experiment [2], in experiment [3], in experiment [4], in experiment [6] and in [8] was “inactive” each time. Moreover, the Potency result in experiment [11], in [12], in experiment [16] and in experiment [13] was “inactive” in each case. Moreover, the values for the Potency in experiment [5], in experiment [15] and in [9] were 8.2 µM (active), 9.2 µM (active) and 11.9 µM (active), respectively.
In the case of `Nc1ccc2c(c1)CN1C(=O)c3ccccc3C1=N2`, the Potency entry in experiment [1], in experiment [2] and in experiment [3] was “inactive” each time. Besides, the Potency in experiment [7] was 0.651 µM (active).
Regarding `CCN(CC)C(=O)C1CN2CCc3cc(OC)c(OC)cc3C2CC1OC(C)=O` (configuration not stated), the Potency entry in experiment [1], in [2], in experiment [3], in [4], in [5] and in experiment [6] was “inactive” throughout. The Potency entry in [7], in experiment [8], in [9], in [10], in experiment [12] and in [16] was “inactive” each time. In experiment [13], the Potency entry is “inactive”.
Consider `O=C1Cc2cc(Cl)ccc2N1`, for which the Potency result in experiment [1], in [14], in experiment [3], in experiment [4], in [5] and in experiment [6] was “inactive” in each case. Moreover, the Potency result in [7], in [8], in experiment [15], in [9], in experiment [10] and in [11] was “inactive” in each case. Besides, the Potency entry in experiment [12] and in experiment [16] was “inactive” each time.
With `C=CCNc1nc(NCC=C)nc(N2CCN(C(c3ccc(F)cc3)c3ccc(F)cc3)CC2)n1`, the Potency result in [1], in experiment [2], in experiment [3], in [8], in [9] and in experiment [10] was “inactive” throughout. For the same compound, the Potency result in experiment [11] was “inactive”.
As to `CC(C)OP(=O)(CP(=O)(OC(C)C)OC(C)C)OC(C)C`, the Potency result in experiment [1], in [2], in [3], in experiment [4], in experiment [5] and in experiment [6] was “inactive” each time. In addition, the Potency result in experiment [7], in [8], in experiment [15], in [9], in experiment [10] and in experiment [11] was “inactive” throughout. Besides, the Potency result in [12] and in experiment [13] was “inactive” in each case.
Take `O=C(O)c1[nH]n(-c2ccc(S(=O)(=O)O)cc2)c(=O)c1N=Nc1ccc(S(=O)(=O)O)cc1`: the Potency result in experiment [1], in experiment [2], in [3], in [4], in [5] and in experiment [6] was “inactive” in each case. Moreover, the Potency result in experiment [7], in [8], in experiment [15], in experiment [9], in experiment [10] and in experiment [11] was “inactive” each time. The Potency result in experiment [12] and in [13] was “inactive” throughout.
In the case of `COc1c(C)c2c(c(O)c1C/C=C(\C)CCC(=O)OCCN1CCOCC1)C(=O)OC2`, the Potency result in experiment [1] was “inactive”. The Potency in experiment [2] is 0.745 µM (active); in experiment [6], 0.347 µM (active); in experiment [7] it was 0.188 µM (active); in experiment [11], 0.841 µM (active).
Turning to `Cc1ccc(-c2ccccc2C#N)cc1`, the Potency entry in [1], in experiment [2], in experiment [3], in [4], in experiment [5] and in experiment [6] was “inactive” throughout. Moreover, the Potency entry in [15], in [9], in [10], in experiment [11], in experiment [12] and in [16] was “inactive” throughout. Further, the Potency result in experiment [13] is “inactive”.
In the case of `Cc1onc(-c2ccccc2)c1C(=O)Cl`, the Potency result in experiment [1], in experiment [2], in experiment [3], in [5], in experiment [6] and in experiment [8] was “inactive” each time. Also, the Potency result in [15], in experiment [9], in experiment [10], in experiment [11], in [12] and in experiment [16] was “inactive” in each case. Moreover, the Potency result in experiment [13] is “inactive”.
